Screening data: PubChem, National Center for Advancing Translational Sciences (NCATS)
Hits are enriched below; roughly 15% of the tested compounds scored in any of these assays.
Gal4-VP16 FLuc: VP16 counterscreen qHTS for inhibitors of ROR gamma transcriptional activity | AID 2546, 2010 | hit rate 3.5% among 310,000 | Drosophila S2 Gal4-VP16 UAS-luciferase, luminescence, 20 h | Potency, µM (doses to about 53.6 µM), without a hit: at the top dose activity, negative = inhibition, most hits filed as inhibitors;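 also: Gal4-VP16 expression switched on by copper sulfate through the metallothionein promoter; nearly all actives have a fitted effect of over 50% in size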
RORg inh: qHTS for inhibitors of ROR gamma transcriptional activity | Nuclear receptor ROR-gamma (Mus musculus), P51450 | Drosophila S2 Gal4-RORgamma UAS-luciferase reporter, 20 h | Potency, µM (highest dose often 53.6 µM), for the others: at the top dose activity change, negative = inhibition, actives largely listed as inhibitors | hit rate 5.4% among 310,000; also: nearly all actives have a fitted effect of over 60% in size
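Stably transfected Drosophila Schneider cells are the test system, with ROR gamma fused to Gal4 and luciferase under UAS control; luminescence is read after 20 hr of 700 uM copper sulfate induction at ambient temperature.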
DT40 TDP1 no CPT: qHTS for Inhibitors of human tyrosyl-DNA phosphodiesterase 1 (TDP1): qHTS in cells in absence of CPT. DT40 Tdp1-/- hTDP1 cells, no CPT, ATP luminescence, 48 h. Potency, µM (top dose mostly 46.2 µM), for inactives: at the highest dose activity change, negative = growth inhibition, usual class: inhibitors. hit rate 15% among 420,000. AID 686978, 2013; also: nearly all actives have a fitted effect of over 55% in size
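Luminescent ATP content (CellTiter-Glo) served as the growth readout. Knockout chicken DT40 cells expressing human TDP1 were exposed to compounds without camptothecin for a minimum 48 hr at 37 °C.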
12-LOX inh: Primary qHTS assay for inhibitors of human arachidonate 12S-lipoxygenase (ALOX12): Round 2; Potency, µM (top dose mostly 108 µM), without a hit: at the highest dose activity change, negative = inhibition, usual class: inhibitors; Polyunsaturated fatty acid lipoxygenase ALOX12 (Homo sapiens), P18054; AID 1671190, 2021; hit rate 1.1% among 580,000; purified 12hLO, xylenol orange hydroperoxide absorbance
Target sequence (P18054 whole entry, looked up): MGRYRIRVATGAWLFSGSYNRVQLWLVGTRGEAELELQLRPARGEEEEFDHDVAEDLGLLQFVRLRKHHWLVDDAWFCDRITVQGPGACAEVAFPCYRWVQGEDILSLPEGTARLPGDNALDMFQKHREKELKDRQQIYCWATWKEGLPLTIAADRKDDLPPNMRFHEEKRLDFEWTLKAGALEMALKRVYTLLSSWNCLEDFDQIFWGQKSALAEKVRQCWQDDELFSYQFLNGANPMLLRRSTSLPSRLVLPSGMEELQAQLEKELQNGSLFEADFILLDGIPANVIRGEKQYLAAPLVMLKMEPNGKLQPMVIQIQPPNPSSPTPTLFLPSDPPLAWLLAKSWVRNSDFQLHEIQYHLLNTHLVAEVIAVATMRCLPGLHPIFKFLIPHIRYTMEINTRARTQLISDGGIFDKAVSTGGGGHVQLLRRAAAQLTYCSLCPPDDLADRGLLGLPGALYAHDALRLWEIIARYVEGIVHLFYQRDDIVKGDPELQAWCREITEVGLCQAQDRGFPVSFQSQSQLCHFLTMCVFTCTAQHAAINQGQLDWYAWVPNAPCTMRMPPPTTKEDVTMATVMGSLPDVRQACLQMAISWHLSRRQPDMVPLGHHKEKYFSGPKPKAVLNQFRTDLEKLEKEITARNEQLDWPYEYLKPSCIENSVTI
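Purified human 12hLO (150 nM final) in 25 mM Hepes, 0.01% Triton X-100, pH 7.0 was preincubated 15 min at room temperature with compound. Then 40 uM arachidonic acid was added, 30 min. Hydroperoxide was read by Fe-XO absorbance ratio 573/405 nm.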
DT40 TDP1 CPT: qHTS for Inhibitors of human tyrosyl-DNA phosphodiesterase 1 (TDP1): qHTS in cells in presence of CPT; hit rate 12% among 420,000; chicken DT40 Tdp1-/-;hTDP1 cells + 20 nM CPT, ATP luminescence, 48 h; Potency, µM (top dose mostly 46.2 µM), inactives show top-dose activity change, negative = growth inhibition, most hits filed as inhibitors; also: nearly all actives have a fitted effect of over 55% in size
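Chicken DT40 Tdp1-/- cells complemented with human TDP1, 400 cells/well, exposed to compounds plus 20 nM camptothecin for at least 48 h at 37 C; viability read as ATP content by CellTiter-Glo luminescence.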
ELG1 repair inh: qHTS screen for small molecules that inhibit ELG1-dependent DNA repair in human embryonic kidney (HEK293T) cells expressing luciferase-tagged ELG1; HEK293T ELG1-luciferase reporter, luminescence, 16 h; DNA damage induced by 5-fluorouridine; Potency, µM (series often up to 46.1 µM), for the others: at the highest dose activity change, negative = inhibition, actives largely listed as inhibitors; hit rate 2.3% among 330,000; also: nearly all actives have a fitted effect of over 55% in size
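HEK293T cells expressing luciferase-tagged ELG1 (2,000/well) received 5-Fluorouridine plus compound or DMSO for 16 hr at 37 °C. Luciferase was read by ONE-Glo luminescence after 30 min at room temperature.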
* = called active by the depositor; ? = inconclusive; . = not tested or not shown; [ ] = another dose, or the depositor's remark. Calls follow the shape of the dose curve; as a rule, active = well fitted curve in the direction sought with a large enough effect; inconclusive = small, poorly fitted or top-dose-only effect, or another doubt; inactive = no such curve, though single readings can be large; an effect the other way counts as inactive or inconclusive. % is scaled to controls: 0 for no effect and ±100 for the full control effect; potency is read from the fitted curve at half-maximal effect.

SMILES	Gal4-VP16 FLuc	RORg inh	DT40 TDP1 no CPT	12-LOX inh	DT40 TDP1 CPT	ELG1 repair inh
O=c1c2ccccc2nc(/C=C\c2cccc(Br)c2)n1-c1ccc(O)cc1	.	.	?	-21%	?	.
COC(=O)C1=C(c2cc3ccccc3o2)C[C@@H]2CC[C@H]1N2C(=O)NCc1cccc2ccccc12	.	.	16µM*	20%	?	.
CC1=C2CCC3C(CCC4=CC(=O)CCC43C)C2CC1 (stereo unspecified)	.	.	29µM*	-19%	?	.
C=CCOc1c(Cl)cc(CNc2ccc3[nH]c(=O)[nH]c3c2)cc1OC	-5%	28%	?	16%	13µM*	?
CC(C)c1ccc(NC(=O)Cn2c(=O)oc3cc(S(=O)(=O)N4CCCC4)ccc32)cc1	.	.	?	-18%	9.2µM*	.
O=c1[nH]c2ccccc2n1C1CCN(C(c2cc3ccccc3o2)c2nnnn2Cc2ccccc2)CC1 (stereo unspecified)	.	.	9.2µM*	?	10µM*	.
COc1cccc(NC(=O)C2CCN(S(=O)(=O)c3cc(-c4noc(C)n4)ccc3C)CC2)c1	.	.	18µM*	-28%	18µM*	.
C1=C2CCCN[C@H]2[C@@H]2C[C@H]1[C@@H]1CCCCN1C2	.	.	.	-6%[57.4 µM]	.	.
C#C[C@H]1CN2CC[C@H]1C[C@@H]2CNS(=O)(=O)c1cccc(C#N)c1	.	.	.	-23%[176 µM]	.	.
Cc1cc(OCC(=O)N2CCC(C(=O)NCC(C)C)CC2)c2c3c(c(=O)oc2c1)CCCC3	?	-1%	13µM*	-15%	-19%	5%
CN(CCc1ccccn1)C[C@H]1CN2CC[C@H]1C[C@@H]2CNS(=O)(=O)c1ccccc1	.	.	.	5%[176 µM]	.	.
CC(C)NC(=O)NC[C@H]1C[C@@H]2CCN1C[C@@H]2CN(C)c1ccccc1	.	.	.	42%[176 µM]	.	.
CCCCC[C@@H]1CCCCC[C@@H](O)C[C@H](O)[C@H](O)/C=C/C(=O)O1	.	.	?	5%	?	.
Cc1noc(C)c1COc1ccc(CC(=O)N2CCN(CC(=O)N3CCOCC3)CC2)cc1	.	.	.	-37%	.	.
N#CC(C#N)=NNc1ccc(OC(F)(F)F)cc1	0.35µM*	1µM*	1.1µM*	?	1.1µM*	.
O=C(CSC1c2ccccc2-c2ccccc21)N/N=C/c1ccccc1O	18µM*	13µM*	6.5µM*	-8%	7.3µM*	3.7µM*
COc1ccc(CC(=O)N2CCC3(C2)C(=O)Nc2ccc(OC)cc23)c(Cl)c1 (stereo unspecified)	.	.	.	-14%	.	.
Oc1cccc[c]1[Hg][Cl]	3.5µM*	1.6µM*	0.15µM*	.	0.19µM*	.
CC1CCC(c2nnnn2-c2ccccc2)(N2CCOCC2)CC1 (stereo unspecified)	.	.	.	-1%	.	.
O=C1NC(=S)SC1=Cc1ccc(N(CCCl)CCCl)cc1	.	.	16µM*	?	13µM*	.
O=C(Nc1ccccc1)[C@H]1CN2CC[C@H]1C[C@@H]2Cn1cc(CC2CCCCC2)nn1	.	.	.	28%[176 µM]	.	.
COc1cc2c(cc1Oc1ccccc1)NC(=O)C21CCN(CC2CC2)CC1	.	.	.	71%[176 µM]	.	.
